The list is not random: actives were taken first. Their share in the collection is about 1.8%.
AF4-AF9 inh = blocks AF4 peptide binding to human AF9; AID 651704; actives 0.47% (n = 350,000); P42568; inhibition, % at 10 µM; AlphaScreen, biotin-AF4 peptide binding to FLAG-AF9;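 active = every replicate reaching a set inhibition limit, whatever the replicate mean, cut at about 25% in these data; inconclusive = mean inhibition reaches that limit but some replicates miss it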;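 also: 0% = plate neutral control median and 100% = total signal loss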
PDI turbidity = PDI (human) enzyme inhibition. inhibition, % at 10 µM. AID 588391. P07237. PDI insulin aggregation turbidity, A650, 90 min. actives 0.052% (n = 350,000);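 active = mean inhibition across replicates of 30% or more, whatever share of single replicates reach that level; inconclusive = mean inhibition below 30% while every single replicate reaches 30%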
Target sequence (P07237 whole entry, looked up): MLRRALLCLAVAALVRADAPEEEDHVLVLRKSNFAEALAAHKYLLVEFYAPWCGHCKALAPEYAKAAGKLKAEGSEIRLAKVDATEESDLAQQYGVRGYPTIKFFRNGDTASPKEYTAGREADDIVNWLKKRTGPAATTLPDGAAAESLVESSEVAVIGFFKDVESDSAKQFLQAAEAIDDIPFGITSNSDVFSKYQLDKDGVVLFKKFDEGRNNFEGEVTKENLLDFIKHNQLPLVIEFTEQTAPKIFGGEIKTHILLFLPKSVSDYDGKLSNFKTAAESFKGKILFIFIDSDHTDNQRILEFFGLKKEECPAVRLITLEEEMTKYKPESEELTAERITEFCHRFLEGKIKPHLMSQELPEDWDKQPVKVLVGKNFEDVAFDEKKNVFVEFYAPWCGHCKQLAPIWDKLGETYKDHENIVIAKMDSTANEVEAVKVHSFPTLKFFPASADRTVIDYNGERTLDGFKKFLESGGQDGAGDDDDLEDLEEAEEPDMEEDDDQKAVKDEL
DENV2 CPE rescue = DENV2-induced cell death inhibition. DENV2-infected cells, cytopathic effect rescue, plate reader. CPE inhibition, % at 9.99 µM. AID 651640. actives 1.7% (n = 350,000); in the data active = CPE inhibition above about 20%, passing the limit was not always enough; inconclusive = no clear call, values can overlap the other calls; tested in BHK-21 cells;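 also: 0% = median of neutral control wells and 100% = median of positive control wells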
ERp5 block = inhibitors of human ERp5 | actives 0.05% (n = 350,000) | inhibition, % at 9.99 µM | ERp5 insulin aggregation, absorbance 650 nm, 90 min | AID 651711 | Q15084;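 active = mean replicate inhibition above about 25%, with every replicate also reaching it, limit read from the data, passing the limit was not always enough; inconclusive = only one of those two criteria met; inactive = neither criterion met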
ERAP1 inh = inhibitors of human ERAP1 aminopeptidase; actives 0.15% (n = 340,000); AID 652197; Q9NZ08; recombinant ERAP1, Leu-AMC fluorescence, 60 min; inhibition, % at 10.7 µM;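 active = mean replicate inhibition of at least 30%, or all replicates individually reaching that 30% level; inactive = mean below 30% and not every replicate reaching it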;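 also: 0% = neutral control wells and 100% = L-leucinethiol positive control wells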
Starred values were filed as active, the others as inactive; ? = inconclusive; / = no result given; ! = not active in a repeat.

SMILES	AF4-AF9 inh	PDI turbidity	DENV2 CPE rescue	ERp5 block	ERAP1 inh
CCO[C@@H]1OC(C(=O)NCc2ccccc2)=C[C@H](c2coc3ccccc3c2=O)[C@H]1CCCO	4	8	47*	-5	3
Cc1cc(-c2cc(NC(=O)Cc3c(C)[nH]c4ccccc34)ccc2N(C)c2cccnc2)ccc1F	/	/	5	4	2
O=C1O[C@H](c2ccccc2)[C@H](c2ccccc2)N2[C@H]1[C@@H](C(=O)N1CCCCCCC1)[C@]1(C(=O)Nc3ccc(C#CC4=CCCCC4)cc31)[C@H]2c1ccccc1OCCO	1	/	6	2	-2
C[C@@H]1CN([C@H](C)CO)C(=O)c2cc(NC(=O)NC3CCCCC3)ccc2O[C@@H](C)CCCCO[C@H]1CN(C)C(=O)Nc1ccc2c(c1)OCO2	/	/	101*	/	/
COc1cccc(-c2ccc([C@H]3[C@H](CO)N(C(=O)C4CC4)C34CN(C(C)=O)C4)cc2)c1	-1	/	2	-3	-1
CCN(CC)CC(O)Cn1c(C)c(-c2ccccc2)c2cc([N+](=O)[O-])ccc21 (configuration not stated)	37*	-1	-1	1	-1
COc1cc(-c2oc3cc(O)cc(O)c3c(=O)c2O[C@@H]2O[C@H](COC3O[C@@H](C)[C@H](O)[C@@H](O)[C@H]3O)[C@@H](O)[C@H](O)[C@H]2O)ccc1O (some centres not stated)	-5	56*	/	-2	2
Cc1cc(C(=O)N2CCCC(N3CCN(c4cccc(C(F)(F)F)c4)CC3)C2)no1 (configuration not stated)	0	-3	?	2	-6
CCCNC(=O)C[C@@H]1CC[C@@H]2[C@@H](COc3ccc(NC(=O)c4ccccc4)cc3C(=O)N2C)O1	-1	/	-4	-2	1
CC(C)(O)C#Cc1ccc([C@@H]2[C@H](CO)N3CCCCN(S(C)(=O)=O)C[C@@H]23)cc1	-2	/	37*	-1	0
O=C(Nc1ccccc1NC(=O)NC1CCCCC1)NC1CCCCC1	/	2	/	/	/
OCC[C@H]1C[C@@H](O)[C@H](O)[C@@]2(CCc3ccccc3CO2)O1	/	-9	48*	-1	0
COCC(=O)N1[C@H](CO)[C@H](c2ccc(C#Cc3ccccc3F)cc2)[C@@H]1C#N	1	/	1	10	-1
Cc1cc2oc(=O)cc(CN3CCN(C/C=C/c4ccccc4)CC3)c2cc1O	/	1	/	/	/
COc1ccc2c3c(n(C)c2c1)[C@H](CO)NCC31CCN(Cc2ccccc2F)CC1	13	/	31*	/	/
CO[C@@H]1CN(C)C(=O)c2cc(NC(C)=O)ccc2OC[C@H](C)N(Cc2ccccn2)C[C@@H]1C	-1	/	12	-3	-1
COc1cccc(-c2ccc3c(c2)[C@@H]2[C@@H](CCN2S(=O)(=O)c2ccccc2C)[C@H](CO)N3C)c1	-2	/	28*	1	-3
Cc1ccc(S(=O)(=O)N2CCCCC2)cc1NC(=O)CCOc1ccccc1	-2	-6	72*	18	1
COc1cccc(/C=C/C=O)c1	-7	/	18	-5	3
C[C@H]1CN([C@@H](C)CO)C(=O)c2cc(N(C)C)ccc2O[C@H]1CN(C)S(C)(=O)=O	-21	/	7	0	3
O=[N+]([O-])c1ccc(O)c(/C=N/n2cnc3ccccc32)c1	-1	-3	70*	-8	0
Cc1noc(C)c1NC(=O)N(C)C[C@H]1OCCCC[C@H](C)Oc2ccc(NS(=O)(=O)c3c(C)noc3C)cc2C(=O)N([C@H](C)CO)C[C@@H]1C	0	/	34*	-3	0
Oc1c(Cl)cc(CN2CCOCC2)c2cccnc12	35*	1	17	-3	0
CC(=O)Oc1ccccc1C(=O)OCO/N=[N+](\[O-])N1CCC[C@H]1C(=O)O	2	/	-2	3	0
CC(=Nc1ccc(C)cc1)c1sc2ccccc2c1O	/	1	/	/	/
SMILES	AF4-AF9 inh	PDI turbidity	DENV2 CPE rescue	ERp5 block	ERAP1 inh
O=C(C[C@@H]1C[C@H]2c3cc(NS(=O)(=O)c4ccc(F)cc4)ccc3O[C@H]2[C@@H](CO)O1)NCc1cccc(F)c1	0	/	-5	-3	-5
Cc1ccn2c(NC3CCCCC3)c(-c3ccc(SC4CCCCC4)cc3)nc2c1	3	/	37*	1	1
CCC(=O)Nc1ccc2c(c1)OC[C@H](C)N(C(=O)C1CCC1)C[C@@H](C)[C@@H](OC)CN(C)C2=O	0	/	-6	-1	0
COc1ccccc1N1CCN(Cc2cn[nH]c2-c2ccc(F)cc2)CC1	53*	5	-1	8	-5
CN1c2ccc(-c3ccccc3)cc2[C@@H]2[C@@H](CCN2C(=O)Cc2ccccn2)[C@@H]1CO	2	/	22*	-1	1
CO[C@@H]1CN(C)C(=O)c2cc(NC(=O)Cc3ccccc3)ccc2OC[C@@H](C)N(C(C)=O)C[C@H]1C	-4	/	-1	-3	-6
CCCN(C)C[C@@H]1OCCCC[C@H](C)Oc2ccc(NC(=O)CCC(F)(F)F)cc2C(=O)N([C@@H](C)CO)C[C@@H]1C	-2	/	-4	-2	3
C[C@H](CO)N1C[C@H](C)[C@H](CN(C)Cc2ccc(Cl)c(Cl)c2)Oc2c(NC(=O)C3CCOCC3)cccc2C1=O	1	/	/	-3	-1
C[C@@H]1CN([C@H](C)CO)C(=O)Cc2cc(NC(=O)Cc3ccccc3)ccc2O[C@H]1CN(C)Cc1ccc(Cl)c(Cl)c1	-1	/	27*	6	0
COc1cc2c(cc1OC)C(C)N(C(=O)Cn1ncc3c1-c1cc(C)ccc1OC3)CC2 (configuration not stated)	1	/	70*	-6	1
CCNC(=S)NCc1ccc2[nH]c(C)cc2c1	27*	/	-3	-2	12
Cn1ccnc1SCC(=O)Nc1cccc(C#N)c1	-1	0	87*	3	0
COCC#Cc1ccc([C@H]2[C@@H](CO)N3CCCCN(Cc4cncnc4)C[C@@H]23)cc1	0	/	16	-2	0
COc1ccc2c3c([nH]c2c1)[C@H](CO)N(C(=O)C1CC1)CC31CN(C(=O)NC(C)C)C1	2	/	30*	4	2
O=C(C[C@@H]1CC[C@H]2[C@@H](COC[C@@H](O)CN2C(=O)Nc2ccc(F)cc2)O1)NCCCN1CCOCC1	31*	/	3	-5	4
O=C(Nc1cc(F)ccc1F)N[C@H]1CC[C@@H](CCNC(=O)c2cnccn2)O[C@@H]1CO	-4	/	-7	6	1
O=C(Nc1ccc(Cc2ccc(NC(=O)C3CC3)cc2)cc1)C1CC1	6	3	-4	-1	6
Cc1noc(C)c1NC(=O)Nc1ccc2c(c1)C(=O)N([C@H](C)CO)C[C@@H](C)[C@H](CN(C)CC1CC1)OCCCC[C@@H](C)O2	-7	/	1	0	-1
Nc1ccc2ccccc2c1N=Nc1ccccc1	36*	-5	?	0	2
COc1ccc(NC(=O)Nc2ccc3c(c2)CC(=O)N([C@@H](C)CO)C[C@H](C)[C@@H](CN(C)C(=O)Nc2ccc(F)cc2)O3)cc1	-4	/	-1	-2	4
C[C@@H]1CN([C@@H](C)CO)C(=O)c2cc(-c3ccc(F)cc3)cnc2O[C@H]1CN(C)CC1CCCC1	-8	/	54*	7	0
C[C@H](CO)N1C[C@H](C)[C@@H](CN(C)Cc2cccnc2)Oc2cc(Br)ccc2S1(=O)=O	1	/	45*!	-6	3
C[C@@H]1CN([C@@H](C)CO)C(=O)Cc2cc(NS(=O)(=O)c3ccc(Cl)cc3)ccc2O[C@@H]1CN(C)S(=O)(=O)c1ccc(Cl)cc1	3	/	47*	2	-2
